Test results as given in the supplement of paper PMC3334620.
In all, about 33,000 sequences were measured (“E-score (-0.5 to 0.5)”: median about -0.0014, highest 2% from about 0.25 on). This is one part of a sample in which the highest values are shown more often than they occur.

molecular target: T1, Cad1 (UniProt P24813); experiment: PBM E-score (8-mer binding enrichment) (E-score (-0.5 to 0.5)); higher = stronger / more preferred TF binding; conditions: protein concentration: 100 nM; construct: GST-full length
T1 sequence: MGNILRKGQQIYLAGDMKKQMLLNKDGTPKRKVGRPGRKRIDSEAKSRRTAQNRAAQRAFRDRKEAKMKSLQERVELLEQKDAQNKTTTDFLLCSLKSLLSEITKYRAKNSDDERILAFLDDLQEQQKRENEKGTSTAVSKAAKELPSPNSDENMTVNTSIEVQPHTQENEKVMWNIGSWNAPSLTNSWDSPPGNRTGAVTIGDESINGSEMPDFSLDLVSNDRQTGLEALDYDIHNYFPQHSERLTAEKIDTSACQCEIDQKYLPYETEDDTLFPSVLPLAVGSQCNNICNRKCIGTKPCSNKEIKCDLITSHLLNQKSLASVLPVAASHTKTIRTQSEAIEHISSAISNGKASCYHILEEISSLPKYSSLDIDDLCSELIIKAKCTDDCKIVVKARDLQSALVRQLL
Procedure: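 Universal 'all 10-mer' protein binding microarrays (Agilent AMADID 015681) probed with GST-tagged S. cerevisiae TFs (full-length or DBD) made by in vitro transcription/translation (PURExpress), about 100-200 nM. Bound TF was detected with fluorescent anti-GST. Each ungapped 8-mer (which stands for itself and its reverse complement) is scored by the PBM enrichment score (E-score), a modified Wilcoxon-Mann-Whitney statistic from -0.5 to +0.5, computed with the Universal PBM Analysis Suite. Scale: above 0.35 generally sequence-specific binding.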

| Sequence | PBM E-score |
| --- | --- |
| CTCGATTA | 0.276 |
| GGTGCAGA | -0.217 |
| AGACGTCA | -0.096 |
| GATTGAGC | 0.0444 |
| ATCGATTG | 0.299 |
| GCCATAAA | 0.125 |
| AATCGATT | 0.198 |
| GGCGTTAC | -0.0303 |
| GTTGTACA | 0.286 |
| CTAATCGC | 0.0731 |
| ACGGGCAA | -0.05 |
| ACAAATAC | 0.271 |
| GAGAGAAA | 0.14 |
| CCTTACGA | 0.00401 |
| AAGGGGCT | 0.0431 |
| AGGTCCGG | 0.0244 |
| CCCTAATC | -0.076 |
| GTGCGCGA | -0.0729 |
| AAACGGAA | 0.266 |
| TGCTGACA | 0.334 |
| CACTTCCC | -0.118 |
| AGTAAGCC | 0.156 |
| TACTAGAA | 0.0443 |
| CGGCTCCA | -0.0781 |
| AAGCGCTA | 0.107 |

| Sequence | PBM E-score |
| --- | --- |
| TGTGTTAA | 0.19 |
| GCCTTATA | -0.0929 |
| CTCCGGAC | 0.00021 |
| AAGTCGAA | -0.0588 |
| GGAATGAC | -0.179 |
| CTCGCGAC | 0.15 |
| ATATTAGA | 0.197 |
| CGCGCGCC | 0.254 |
| CGCTATTA | 0.253 |
| CGATACAC | 0.00183 |
| ACCAAAAT | 0.0849 |
| ACCAATAC | -0.106 |
| GCGTCGAC | 0.252 |
| AACACGTG | 0.217 |
| ACCAGGCA | -0.169 |
| AATATAAG | 0.297 |
| CGCAGACG | 0.257 |
| GCATAAGA | 0.108 |
| TCCGCGGA | 0.311 |
| CATATTAC | 0.225 |
| CTTCGCGC | 0.263 |
| ATATTACC | 0.28 |
| CTACCTGA | -0.0406 |
| CAATAATA | 0.208 |
| CATTACAG | 0.0228 |

| Sequence | PBM E-score |
| --- | --- |
| TATCGCGA | 0.259 |
| TAATTACA | 0.265 |
| AAGTTGGC | -0.125 |
| CATAAACC | -0.0325 |
| GGCGCTAA | -0.0255 |
| CGTAACCC | -0.0539 |
| TAACACTA | 0.265 |
| ACAATTGG | -0.0197 |
| AATAAGCT | 0.234 |
| ATATACTC | -0.0465 |
| AACGGGGT | -0.13 |
| ATTAATAG | 0.275 |
| GGCCGTTA | 0.0668 |
| ACCTAATA | 0.137 |
| CAGCGGTC | -0.229 |
| AGATGGGA | -0.204 |
| GACTAACA | 0.218 |
| AACGCTCA | -0.0578 |
| ATCACCAC | 0.245 |
| ACTTCAGG | -0.041 |
| AAATGATA | 0.214 |
| ATGAATCA | 0.0957 |
| CGGGCAGA | 0.0491 |
| GGGTCCGA | -0.21 |
| ACAAAGTA | 0.193 |

| Sequence | PBM E-score |
| --- | --- |
| GGCTATTA | 0.175 |
| AACTAATC | 0.179 |
| ACATTTAG | -0.126 |
| TCTTACAA | 0.0371 |
| CATCGCGC | 0.051 |
| ACTAAGCT | 0.223 |
| CGAACCGA | 0.262 |
| AAACTCAG | -0.00451 |
| CAATTTCA | 0.0182 |
| AAGGCCAT | 0.0298 |
| AAACCGCG | 0.271 |
| TATATAAA | 0.23 |
| ACACGAAG | 0.0492 |
| GGTGGCAA | -0.0998 |
| AGGCAGGG | -0.133 |
| ACTAATAT | 0.302 |
| GGTAACAA | 0.261 |
| AATCAGCA | 0.258 |
| CTAATATA | 0.239 |
| TAACCCGA | -0.00699 |
| GGCGCACA | 0.00969 |
| AGAAGGCT | -0.299 |
| ATTACGAG | 0.0536 |
| CTAACACC | -0.0338 |
| CTGCGCTA | 0.0362 |

| Sequence | PBM E-score |
| --- | --- |
| ATTTGTCG | 0.147 |
| CTAATAAA | 0.0515 |
| AATTAATC | 0.227 |
| TAATTTGA | 0.106 |
| GTCGATTA | 0.115 |
| ACTATTGG | 0.025 |
| CATATCAG | -0.00093 |
| AAAATTCT | -0.00425 |
| AGTTCAGA | -0.104 |
| CCCGCGTC | 0.0369 |
| CTTGGGGA | 0.0866 |
| CCTGTGCC | -0.136 |
| CTGTCAGC | 0.118 |
| TCTTACCA | -0.131 |
| CAAAGAGA | -0.113 |
| CCCAAAAA | -0.0252 |
| GCACCAAA | -0.0001 |
| CTATAATA | -0.101 |
| ATCGATCG | 0.188 |
| GATAATTA | 0.297 |
| CTAACCTA | -0.129 |
| TGTCGCAA | -0.137 |
| TATAGTAA | 0.294 |
| AATTAGAT | 0.252 |
| ACCTCGGG | -0.173 |

| Sequence | PBM E-score |
| --- | --- |
| GCTATATA | 0.149 |
| ACTTCCAC | 0.00186 |
| CGATATTC | 0.173 |
| AAAAGCGC | 0.0216 |
| AAGCCTTG | 0.00151 |
| GGCACCTA | -0.156 |
| ATCCCAAT | -0.122 |
| CATCGATA | 0.149 |
| ACGCCTCT | -0.183 |
| TGACATAA | 0.266 |
| ACCGCCGA | -0.0944 |
| ATGTAAGG | 0.0288 |
| GTCTGCTA | 0.218 |
| ACCACTAT | 0.0199 |
| GGTGAAAC | -0.0742 |
| ACCAGAGG | -0.164 |
| ACTACTGC | -0.0336 |
| CGCATTCC | -0.216 |
| CGCAGACC | -0.146 |
| AGCATCCA | -0.168 |
| CTATCGTA | -0.0798 |
| ACTTACAC | -0.0153 |
| TCAGAAAA | -0.145 |
| ATTACAGA | 0.152 |
| CCGTAATA | 0.113 |

| Sequence | PBM E-score |
| --- | --- |
| CAAATGGA | 0.0716 |
| ACTTGTGG | -0.0436 |
| CTAGCTTC | 0.0393 |
| ACTAAGCG | 0.3 |
| AGCCCGAC | -0.149 |
| CCAATCGA | 0.105 |
| GCGATCGC | 0.241 |
| CGCGAAGA | 0.273 |
| TTCGCGAA | 0.343 |
| AATACACT | 0.158 |
| AGCTATTC | -0.215 |
| GTCGCGAC | 0.391 |
| AATATATG | 0.236 |
| ACCATCTG | -0.0991 |
| ACCAGATG | -0.0464 |
| AAACTAAG | 0.166 |
| GCTAATGA | -0.0534 |
| CTCTCCTA | -0.129 |
| CGTAATCC | 0.191 |
| ATATAGAA | 0.00309 |
| GGCGGCTA | 0.0654 |
| TTATTAAA | 0.307 |
| ATTTCTCC | -0.0308 |
| ACAGCTGG | 0.0155 |
| CTAGACCA | 0.00762 |

| Sequence | PBM E-score |
| --- | --- |
| ACTATATA | 0.251 |
| CGAAAACG | 0.0757 |
| ATGACTAG | -0.129 |
| GATCCTAC | 0.00192 |
| CGCGATTA | 0.187 |
| CCATATTA | 0.148 |
| AATTATGT | 0.167 |
| ACAAGAAC | 0.251 |
| AAGCGCTC | 0.0197 |
| AATCTAGG | 0.00096 |
| AAAATTAG | 0.269 |
| ACTCGAGG | 0.107 |
| TACTACTA | 0.157 |
| CGCGCGCG | 0.214 |
| AGCGCTGG | 0.191 |
| ACTAATCT | 0.135 |
| AGGTCAAC | 0.00774 |
| CGGAAACG | -0.0175 |
| AACCAGTG | -0.0556 |
| CGTAATCA | 0.336 |
| CGTCGCGA | 0.111 |
| AAAGATAG | 0.00786 |
| GGGTGGCA | -0.124 |
| GGGCAGTA | -0.0606 |
| CATCAAGA | 0.0115 |

| Sequence | PBM E-score |
| --- | --- |
| AGAAGGTA | 0.103 |
| CTTATACC | 0.0668 |
| AAATTTGA | 0.325 |
| AACGCGCG | 0.282 |
| AAACTAAA | 0.141 |
| GTTAGTAA | 0.422 |
| ATAAGATA | 0.264 |
| ATCGTTAC | 0.0243 |
| CCAGCCCG | -0.102 |
| ATATACTA | 0.259 |
| CTAACTAA | 0.206 |
| TCTTAACA | 0.0995 |
| ACGGATCC | -0.0362 |
| GGAACCGA | 0.0676 |
| ATTATAAG | 0.186 |
| GTAGATAA | 0.251 |
| GTAATTTA | 0.267 |
| TTACATAA | 0.438 |
| AGTAGATC | -0.191 |
| CTGAAGAA | -0.18 |
| CCCTGTGA | -0.161 |
| GTCGGTGA | -0.13 |
| GCATCTAA | 0.194 |
| ACTCGACT | -0.153 |
